The full data set covers some 8,800 targets. This sample favours those with a hit. About 0.5% of all pairs of compound and target were hits.
The targets below were run with CNC(=O)c1ccc(Nc2ncc(C(F)(F)F)c(NCc3nccnc3N(C)S(C)(=O)=O)n2)cc1 [defactinib] (assay: log2 fold change, soluble protein after heating vs DMSO (PISA); higher = thermal stabilisation; K562 lysate, 10 uM; active = over 0.2 and 3.5 SD of the protein, either way, in both replicates (recomputed)).
Method in brief: (§1)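 Pellets of K562 cells were dounce-homogenised in PBS pH 7.4 with 1 mM MgCl2, and the crude extract was held at 1 mg/mL protein for a 30 min treatment with 10 μM compound. Aliquots were heated for 3 min over 48°C-58°C and pooled before NP-40 was added to 0.5% at 4°C. The supernatant from 21,000xg for 90 min was quantified by TMTpro 16plex LC-MS/MS with channel sums equalised. Values are reported from duplicates as log-two fold change in thermal stability relative to solvent controls.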
Chain of UniProt O75607 (O75607 whole entry, looked up): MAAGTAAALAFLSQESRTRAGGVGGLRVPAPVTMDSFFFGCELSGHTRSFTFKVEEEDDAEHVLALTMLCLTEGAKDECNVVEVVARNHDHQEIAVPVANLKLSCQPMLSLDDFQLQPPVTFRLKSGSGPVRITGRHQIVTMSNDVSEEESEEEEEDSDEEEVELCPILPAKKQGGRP
Chain of UniProt Q12769 (Q12769 whole entry, looked up): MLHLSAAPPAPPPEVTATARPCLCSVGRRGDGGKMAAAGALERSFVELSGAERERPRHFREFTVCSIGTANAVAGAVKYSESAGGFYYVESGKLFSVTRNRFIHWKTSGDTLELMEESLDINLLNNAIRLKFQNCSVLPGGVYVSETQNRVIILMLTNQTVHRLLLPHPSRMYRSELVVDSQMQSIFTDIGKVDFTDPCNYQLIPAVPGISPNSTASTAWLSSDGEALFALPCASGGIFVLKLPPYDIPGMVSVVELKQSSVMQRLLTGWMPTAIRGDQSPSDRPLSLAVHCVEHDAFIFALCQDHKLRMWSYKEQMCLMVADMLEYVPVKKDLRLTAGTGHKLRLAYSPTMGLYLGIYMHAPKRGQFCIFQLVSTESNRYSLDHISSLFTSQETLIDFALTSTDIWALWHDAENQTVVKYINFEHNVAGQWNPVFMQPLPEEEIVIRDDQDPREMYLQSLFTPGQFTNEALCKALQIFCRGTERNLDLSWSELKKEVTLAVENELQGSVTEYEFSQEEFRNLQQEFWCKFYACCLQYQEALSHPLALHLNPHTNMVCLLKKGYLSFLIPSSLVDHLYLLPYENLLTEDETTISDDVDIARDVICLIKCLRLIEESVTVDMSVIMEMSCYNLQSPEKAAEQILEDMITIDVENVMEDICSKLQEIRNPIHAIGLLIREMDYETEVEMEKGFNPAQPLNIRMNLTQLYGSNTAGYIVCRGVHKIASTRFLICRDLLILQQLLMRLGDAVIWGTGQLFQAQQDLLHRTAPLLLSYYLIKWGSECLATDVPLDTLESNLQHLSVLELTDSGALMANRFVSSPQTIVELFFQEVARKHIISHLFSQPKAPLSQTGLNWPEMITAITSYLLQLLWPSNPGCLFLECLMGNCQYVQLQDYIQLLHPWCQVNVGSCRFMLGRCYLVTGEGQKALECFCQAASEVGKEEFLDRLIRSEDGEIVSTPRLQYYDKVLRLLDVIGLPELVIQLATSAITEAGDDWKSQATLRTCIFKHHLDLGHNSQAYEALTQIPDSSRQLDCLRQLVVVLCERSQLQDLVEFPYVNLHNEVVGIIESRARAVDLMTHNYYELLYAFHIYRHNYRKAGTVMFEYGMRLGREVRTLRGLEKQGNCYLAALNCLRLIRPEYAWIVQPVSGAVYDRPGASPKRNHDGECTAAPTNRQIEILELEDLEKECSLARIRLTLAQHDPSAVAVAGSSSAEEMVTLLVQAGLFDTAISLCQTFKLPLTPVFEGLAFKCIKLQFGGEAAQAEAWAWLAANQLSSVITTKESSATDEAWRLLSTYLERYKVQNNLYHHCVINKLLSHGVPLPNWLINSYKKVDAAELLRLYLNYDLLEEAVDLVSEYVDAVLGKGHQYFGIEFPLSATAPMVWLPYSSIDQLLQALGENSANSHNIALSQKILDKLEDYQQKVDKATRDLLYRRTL
Chain of UniProt Q9BRA0 (Q9BRA0 whole entry, looked up): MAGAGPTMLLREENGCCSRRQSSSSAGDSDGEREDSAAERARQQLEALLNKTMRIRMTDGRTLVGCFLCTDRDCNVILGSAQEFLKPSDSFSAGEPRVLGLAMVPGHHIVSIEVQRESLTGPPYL
Chain of UniProt Q86W56 (Q86W56 whole entry, looked up): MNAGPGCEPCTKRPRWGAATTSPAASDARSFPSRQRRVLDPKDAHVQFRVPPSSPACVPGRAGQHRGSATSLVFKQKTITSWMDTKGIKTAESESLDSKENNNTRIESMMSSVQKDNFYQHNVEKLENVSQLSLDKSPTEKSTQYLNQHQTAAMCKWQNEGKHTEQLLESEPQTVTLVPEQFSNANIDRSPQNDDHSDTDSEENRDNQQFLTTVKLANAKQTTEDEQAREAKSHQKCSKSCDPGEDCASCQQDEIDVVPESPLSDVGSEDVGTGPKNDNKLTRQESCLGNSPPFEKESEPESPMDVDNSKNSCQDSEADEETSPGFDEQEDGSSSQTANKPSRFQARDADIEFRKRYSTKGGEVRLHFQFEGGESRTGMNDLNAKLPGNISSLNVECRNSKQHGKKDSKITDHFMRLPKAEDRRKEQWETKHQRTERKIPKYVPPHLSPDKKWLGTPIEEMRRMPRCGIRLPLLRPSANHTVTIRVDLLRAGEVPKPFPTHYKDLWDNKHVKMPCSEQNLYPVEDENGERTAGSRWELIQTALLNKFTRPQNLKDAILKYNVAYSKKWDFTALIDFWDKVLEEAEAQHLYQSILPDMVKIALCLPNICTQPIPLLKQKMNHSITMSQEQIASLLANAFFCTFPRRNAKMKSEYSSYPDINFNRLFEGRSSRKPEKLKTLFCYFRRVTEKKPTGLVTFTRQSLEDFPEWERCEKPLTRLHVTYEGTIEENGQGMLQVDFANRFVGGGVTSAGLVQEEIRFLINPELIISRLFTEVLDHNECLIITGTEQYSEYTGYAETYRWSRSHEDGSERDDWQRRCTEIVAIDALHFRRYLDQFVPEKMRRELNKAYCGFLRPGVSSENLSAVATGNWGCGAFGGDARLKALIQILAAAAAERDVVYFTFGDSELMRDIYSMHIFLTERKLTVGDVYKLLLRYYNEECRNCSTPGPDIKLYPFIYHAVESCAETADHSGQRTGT
Chain of MTHFD1, A0A384N5Y3 (A0A384N5Y3 whole entry, looked up): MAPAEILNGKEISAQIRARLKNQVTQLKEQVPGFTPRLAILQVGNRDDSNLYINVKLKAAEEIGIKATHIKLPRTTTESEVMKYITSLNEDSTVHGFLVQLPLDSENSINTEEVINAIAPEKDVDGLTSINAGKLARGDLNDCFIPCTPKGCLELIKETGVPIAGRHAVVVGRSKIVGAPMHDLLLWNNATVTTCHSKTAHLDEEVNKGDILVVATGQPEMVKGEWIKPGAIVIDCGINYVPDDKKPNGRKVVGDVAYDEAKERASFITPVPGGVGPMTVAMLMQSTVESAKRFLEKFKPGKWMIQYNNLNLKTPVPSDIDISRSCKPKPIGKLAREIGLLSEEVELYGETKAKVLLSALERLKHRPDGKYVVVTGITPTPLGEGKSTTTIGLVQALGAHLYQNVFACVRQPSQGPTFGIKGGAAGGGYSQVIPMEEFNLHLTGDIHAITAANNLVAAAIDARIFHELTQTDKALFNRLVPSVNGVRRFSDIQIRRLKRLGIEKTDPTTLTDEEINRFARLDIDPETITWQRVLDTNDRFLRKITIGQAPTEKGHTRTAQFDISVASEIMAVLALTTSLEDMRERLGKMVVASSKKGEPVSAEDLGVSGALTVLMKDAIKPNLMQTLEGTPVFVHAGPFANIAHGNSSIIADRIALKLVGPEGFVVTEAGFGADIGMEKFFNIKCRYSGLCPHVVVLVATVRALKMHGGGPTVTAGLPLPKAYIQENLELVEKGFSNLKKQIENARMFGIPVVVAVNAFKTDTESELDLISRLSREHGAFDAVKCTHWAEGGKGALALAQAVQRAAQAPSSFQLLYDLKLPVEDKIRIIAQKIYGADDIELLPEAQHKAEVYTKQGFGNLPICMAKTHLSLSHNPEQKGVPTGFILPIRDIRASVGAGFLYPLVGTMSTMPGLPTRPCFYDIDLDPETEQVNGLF
Chain of UniProt Q96DH6 (Q96DH6 whole entry, looked up): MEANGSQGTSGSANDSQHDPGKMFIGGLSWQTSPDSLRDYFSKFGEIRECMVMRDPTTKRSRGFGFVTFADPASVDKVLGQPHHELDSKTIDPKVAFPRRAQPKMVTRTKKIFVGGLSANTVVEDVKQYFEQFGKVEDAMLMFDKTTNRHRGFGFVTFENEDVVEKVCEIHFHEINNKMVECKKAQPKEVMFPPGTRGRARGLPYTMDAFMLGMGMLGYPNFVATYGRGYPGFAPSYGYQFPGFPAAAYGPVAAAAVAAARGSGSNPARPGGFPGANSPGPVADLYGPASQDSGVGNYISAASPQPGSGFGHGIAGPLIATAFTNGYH
Chain of UniProt P00156 (P00156 whole entry, looked up): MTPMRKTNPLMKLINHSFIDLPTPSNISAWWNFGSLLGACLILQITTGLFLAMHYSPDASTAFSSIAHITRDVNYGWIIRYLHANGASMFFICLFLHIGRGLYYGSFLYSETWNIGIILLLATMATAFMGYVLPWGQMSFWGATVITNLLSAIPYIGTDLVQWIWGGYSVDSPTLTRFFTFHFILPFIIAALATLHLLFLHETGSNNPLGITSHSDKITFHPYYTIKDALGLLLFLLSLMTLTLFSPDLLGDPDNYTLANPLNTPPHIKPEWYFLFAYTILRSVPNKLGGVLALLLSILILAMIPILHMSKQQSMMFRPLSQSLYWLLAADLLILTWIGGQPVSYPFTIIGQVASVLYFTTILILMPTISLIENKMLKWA
Chain of UniProt Q8IVI9 (Q8IVI9 whole entry, looked up): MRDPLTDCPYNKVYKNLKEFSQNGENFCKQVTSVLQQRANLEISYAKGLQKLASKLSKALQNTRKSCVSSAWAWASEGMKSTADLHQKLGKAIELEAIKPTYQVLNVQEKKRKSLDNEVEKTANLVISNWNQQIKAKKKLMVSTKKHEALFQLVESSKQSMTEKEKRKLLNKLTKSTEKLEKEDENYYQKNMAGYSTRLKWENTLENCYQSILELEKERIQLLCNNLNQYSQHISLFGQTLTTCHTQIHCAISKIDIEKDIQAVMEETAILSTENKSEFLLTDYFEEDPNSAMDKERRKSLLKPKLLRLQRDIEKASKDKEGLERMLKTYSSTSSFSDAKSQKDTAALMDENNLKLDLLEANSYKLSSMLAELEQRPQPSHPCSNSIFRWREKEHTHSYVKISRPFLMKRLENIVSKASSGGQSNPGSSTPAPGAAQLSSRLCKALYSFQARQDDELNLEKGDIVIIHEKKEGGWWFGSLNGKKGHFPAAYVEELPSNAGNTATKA
Chain of UniProt Q15843 (Q15843 whole entry, looked up): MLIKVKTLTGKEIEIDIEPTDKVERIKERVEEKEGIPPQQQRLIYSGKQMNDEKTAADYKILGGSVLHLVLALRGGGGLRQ
With NOSTRIN (UniProt Q8IVI9) the log2 fold change was 0.07 (inactive). For NUP160 (UniProt Q12769), the log2 fold change was 0.004 (inactive). For MT-CYB (UniProt P00156), the log2 fold change was 0.091 (inactive). PARG (UniProt Q86W56) was tested, and the log2 fold change was 0.041 (inactive). In the case of OSGEP (UniProt Q9NPF4), the log2 fold change is reported as 0 (inactive). ORC3 isoform 2 (UniProt Q9UBD5) was tested, and the log2 fold change was 0.022 (inactive). For MTHFD1, A0A384N5Y3, the log2 fold change was 0.03 (inactive). For NAA38 isoform 2 (UniProt Q9BRA0), the log2 fold change was 0.013 (inactive). For NPTN (UniProt Q9Y639), the log2 fold change was -0.185 (inactive). For NUP133 (UniProt Q8WUM0), the log2 fold change was 0.035 (inactive). For MSI2 (UniProt Q96DH6), the log2 fold change was 0.076 (inactive). For PAN2 isoform 2 (UniProt Q504Q3), the log2 fold change was -0.099 (inactive). With NPM3 (UniProt O75607) the log2 fold change was 0.062 (inactive).

Each target was assayed with CNc1nc(-c2ccc3c(N)n[nH]c3c2)cc(N2C[C@@H](C(=O)NC3CCCCC3)CC[C@H]2C)n1 in the same assay as above.
Method in brief: as §1
In the case of NUMBL (UniProt Q9Y6R0), the log2 fold change is reported as 0.023 (inactive). OPA1 isoform 2 (UniProt O60313) was tested, and the log2 fold change was -0.042 (inactive). In the case of MTHFD1L (UniProt B7ZM99), the log2 fold change is reported as -0.01 (inactive). PARD3 (UniProt Q8TEW0) was tested, and the log2 fold change was -0.031 (inactive). With NACC1 (UniProt Q96RE7) the log2 fold change was 0.016 (inactive). For NEDD8 (UniProt Q15843), the log2 fold change was 0.037 (inactive). PANK4 (UniProt Q9NVE7) was tested, and the log2 fold change was 0.019 (inactive). With NAA35 (UniProt Q5VZE5) the log2 fold change was 0 (inactive). OGFR (UniProt Q9NZT2) was tested, and the log2 fold change was -0.03 (inactive). In the case of MTMR6 (UniProt Q9Y217), the log2 fold change is reported as -0.047 (inactive). With OTC (UniProt P00480) the log2 fold change was -0.152 (inactive). In the case of NELFCD (UniProt Q8IXH7), the log2 fold change is reported as -0.055 (inactive). For NFATC2IP (UniProt Q8NCF5), the log2 fold change was 0.002 (inactive). NUDT4 isoform 2 (UniProt Q9NZJ9) was tested, and the log2 fold change was 0.073 (inactive). For NADK2 (UniProt Q4G0N4), the log2 fold change was 0.04 (inactive). For NUP98 (UniProt P52948), the log2 fold change was 0.047 (inactive). NR3C1 isoform 3 (UniProt P04150) was tested, and the log2 fold change was -0.093 (inactive). In the case of PAXBP1 (UniProt Q9Y5B6), the log2 fold change is reported as -0.004 (inactive). In the case of NCAPD3 (UniProt P42695), the log2 fold change is reported as 0.013 (inactive). With NPLOC4 isoform 2 (UniProt Q8TAT6) the log2 fold change was 0.043 (inactive). For N4BP2 (UniProt Q86UW6), the log2 fold change was -0.004 (inactive). In the case of NCAPD2 (UniProt Q15021), the log2 fold change is reported as -0.018 (inactive). With NCAPG (UniProt Q9BPX3) the log2 fold change was 0.01 (inactive). For NOSTRIN (UniProt Q8IVI9), the log2 fold change was 0.061 (inactive). NUP160 (UniProt Q12769) was tested, and the log2 fold change was -0.03 (inactive). MT-CYB (UniProt P00156) was tested, and the log2 fold change was 0.129 (inactive). PARG (UniProt Q86W56) was tested, and the log2 fold change was -0.016 (inactive). With OSGEP (UniProt Q9NPF4) the log2 fold change was 0.03 (inactive). With ORC3 isoform 2 (UniProt Q9UBD5) the log2 fold change was 0.035 (inactive). With MTHFD1, A0A384N5Y3 the log2 fold change was 0.002 (inactive). For NAA38 isoform 2 (UniProt Q9BRA0), the log2 fold change was 0.03 (inactive). In the case of NPTN (UniProt Q9Y639), the log2 fold change is reported as 0.03 (inactive). In the case of NUP133 (UniProt Q8WUM0), the log2 fold change is reported as -0.028 (inactive). With MSI2 (UniProt Q96DH6) the log2 fold change was -0.012 (inactive). PAN2 isoform 2 (UniProt Q504Q3) was tested, and the log2 fold change was -0.046 (inactive). In the case of NPM3 (UniProt O75607), the log2 fold change is reported as 0.011 (inactive).

Each target was assayed with COC(=O)N[C@@H](C)CNc1nccc(-c2cn(C(C)C)nc2-c2cc(Cl)cc(NS(C)(=O)=O)c2F)n1 [encorafenib] in the same assay as above.
Method in brief: as §1
NUMBL (UniProt Q9Y6R0) was tested, and the log2 fold change was 0.189 (inactive). In the case of OPA1 isoform 2 (UniProt O60313), the log2 fold change is reported as -0.017 (inactive). MTHFD1L (UniProt B7ZM99) was tested, and the log2 fold change was -0.041 (inactive). With PARD3 (UniProt Q8TEW0) the log2 fold change was 0.007 (inactive). With NACC1 (UniProt Q96RE7) the log2 fold change was 0.022 (inactive). NEDD8 (UniProt Q15843) was tested, and the log2 fold change was 0.015 (inactive). For PANK4 (UniProt Q9NVE7), the log2 fold change was -0.011 (inactive). With NAA35 (UniProt Q5VZE5) the log2 fold change was 0.01 (inactive). For OGFR (UniProt Q9NZT2), the log2 fold change was 0.02 (inactive). For MTMR6 (UniProt Q9Y217), the log2 fold change was 0.028 (inactive). In the case of OTC (UniProt P00480), the log2 fold change is reported as -0.047 (inactive). With NELFCD (UniProt Q8IXH7) the log2 fold change was 0 (inactive). With NFATC2IP (UniProt Q8NCF5) the log2 fold change was 0.003 (inactive). NUDT4 isoform 2 (UniProt Q9NZJ9) was tested, and the log2 fold change was 0.025 (inactive). NADK2 (UniProt Q4G0N4) was tested, and the log2 fold change was -0.052 (inactive). In the case of NUP98 (UniProt P52948), the log2 fold change is reported as 0.064 (inactive). In the case of NR3C1 isoform 3 (UniProt P04150), the log2 fold change is reported as 0.05 (inactive). With PAXBP1 (UniProt Q9Y5B6) the log2 fold change was 0.018 (inactive). In the case of NCAPD3 (UniProt P42695), the log2 fold change is reported as 0.037 (inactive). In the case of NPLOC4 isoform 2 (UniProt Q8TAT6), the log2 fold change is reported as 0.021 (inactive). With N4BP2 (UniProt Q86UW6) the log2 fold change was 0.06 (inactive). NCAPD2 (UniProt Q15021) was tested, and the log2 fold change was 0.013 (inactive). In the case of NCAPG (UniProt Q9BPX3), the log2 fold change is reported as -0.01 (inactive). NOSTRIN (UniProt Q8IVI9) was tested, and the log2 fold change was -0.112 (inactive). In the case of NUP160 (UniProt Q12769), the log2 fold change is reported as 0.059 (inactive). For MT-CYB (UniProt P00156), the log2 fold change was 0.036 (inactive). PARG (UniProt Q86W56) was tested, and the log2 fold change was 0.027 (inactive). For OSGEP (UniProt Q9NPF4), the log2 fold change was -0.008 (inactive). For ORC3 isoform 2 (UniProt Q9UBD5), the log2 fold change was 0.02 (inactive). With MTHFD1, A0A384N5Y3 the log2 fold change was -0.016 (inactive). In the case of NAA38 isoform 2 (UniProt Q9BRA0), the log2 fold change is reported as -0.022 (inactive). NPTN (UniProt Q9Y639) was tested, and the log2 fold change was -0.023 (inactive). NUP133 (UniProt Q8WUM0) was tested, and the log2 fold change was 0.039 (inactive). In the case of MSI2 (UniProt Q96DH6), the log2 fold change is reported as 0.144 (inactive). In the case of PAN2 isoform 2 (UniProt Q504Q3), the log2 fold change is reported as 0.08 (inactive). For NPM3 (UniProt O75607), the log2 fold change was 0.012 (inactive).
